Screens (PubChem BioAssay)
A selection follows.
ERK EGF inh: EGF-driven ERK pathway inhibition | HEK293-V1b, EGF-stimulated phospho-ERK AlphaScreen | AID 1454 | Potency, µM (highest dose often 11.5 µM), without a hit: at the top dose activity change, negative = inhibition, hits mostly inhibitors | 130,000 tested, 0.41% active;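 further: potency means the concentration at half of the fitted maximal effect; plate controls were stimulated vehicle wells for no effect and unstimulated vehicle basal for full effect; nearly all actives have a fitted effect of over 55% in size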
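Phospho-ERK1/2 measured by AlphaScreen (SureFire) after 5 min 25 nM EGF stimulation of V1b-expressing HEK293 cells preincubated 30 min at 37C with titrated compounds; data scaled to DMSO and EGF controls, Hill-fitted AC50.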
ERK pERK EGF: confirmation of ERK pathway inhibitors under EGF stimulation; AID 1725; HEK293 EGF-stimulated ERK phosphorylation, AlphaScreen; 60 tested, 60% active; shares compounds with ERK EGF inh; Potency, µM (doses to about 57.5 µM), for the others: at the highest dose activity change, negative = inhibition, most hits filed as inhibitors
cRaf kinase inh: blocks human c-Raf kinase activity | 70 tested, under 10 active | shares compounds with ERK EGF inh | c-Raf kinase inhibition, homogeneous biochemical assay | activity change, negative = inhibition, % at 76.9 µM
MEK1 kinase inh: blocks human MEK1 kinase activity in ERK pathway follow-up | homogeneous MEK kinase activity assay, ERK pathway | 70 tested, under 10 active | Potency, µM (highest dose often 76.9 µM), for the others: at the top dose activity change, negative = inhibition, most hits filed as inhibitors | AID 1732 | shares compounds with ERK EGF inh
Starred values were filed as active, the others as inactive; ? = inconclusive; [ ] = dose if it differs, or a comment. The call rests on the fitted dose curve; in most records, active means well fitted curve in the direction sought with a large enough effect; inconclusive means small, poorly fitted or top-dose-only effect, or another doubt; inactive means no such curve, though single readings can be large; an effect the other way counts as inactive or inconclusive.

SMILES	ERK EGF inh	others
Cc1[nH]n(C2=NCCS2)c(=O)c1N=Nc1cccc(C(F)(F)F)c1	-4%
O=C(Nc1cccc([N+](=O)[O-])c1)N1CCN(c2ccccc2)CC1	-4%
COc1ccc(CCN(C)c2ccc(S(=O)(=O)N3CCCC3)cn2)cc1OC	-3%
CC(C)c1ccc(C2=C(O)c3ccccc3C(=O)C2=O)cc1	1%
CO/N=C/C=C1/N(C)c2ccccc2C1(C)C	-2%
CCN1C(=O)CS/C1=N\S(=O)(=O)c1ccc(Cl)cc1	13%
NS(=O)(=O)c1ccc(CNS(=O)(=O)c2ccc(Cl)nc2)cc1	6%
Cc1cccc2cc(CN(Cc3cccnc3)C(=O)c3cccs3)c3nnnn3c12	0%
Cc1ccc(Nc2ncnc3c2cnn3C)cc1	-3%
CCN(CC)P(=O)(Nc1cccc(C(F)(F)F)c1)c1ccc(N(C)C)cc1NC(=O)c1ccco1 (stereo unspecified)	-6%
CCCOc1ccc(/C=N/Nc2ccccc2[N+](=O)[O-])c(O)c1	?	ERK pERK EGF=?;cRaf kinase inh=?;MEK1 kinase inh=-3%
Cc1cccc(C(=O)Nc2ccc(C(=O)/C=C/c3cccnc3)cc2)c1	-5%
Cc1cc(N/N=C/c2ccccc2O)nc(N2CCOCC2)n1	16%[57.5 µM]
Cc1ccc(NCCC(=O)c2ccccc2)cc1Cl	-1%[57.5 µM]
Cc1cccc(CNc2cc(-c3cccc(NS(C)(=O)=O)c3)ncn2)c1	17%
C[n+]1c(/C=C/c2ccc3c(c2)OCO3)ccc2ccccc21	-2%
Cc1cccc(NC(=S)N2CCCCC2)c1	4%
Cc1cc2nc3ccc(=[N+](C)C)cc-3sc2cc1N	?	ERK pERK EGF=11%;cRaf kinase inh=?;MEK1 kinase inh=?
N/C(CC(=O)Nc1ccc(F)c(Cl)c1)=N\OC(=O)c1cccs1	4%[57.5 µM]
CCc1cc2c(=O)c(-c3ccc4c(c3)OCCO4)coc2cc1OS(C)(=O)=O	-2%
C=CCN1C(=O)/C(=C/C=C2/N(CC)c3ccc(S(=O)(=O)N(C)C)cc3N2CC)SC1=S	?	ERK pERK EGF=?;cRaf kinase inh=-2;MEK1 kinase inh=5%
